About 83,000 compounds went through this panel and 20% of them were active in at least one assay; those are over-represented in the sample as a whole.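 Compound tested at a single concentration for 48 hours in 96-well plates; a percent growth value below 10 was scored as active.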 Activity calls are given as the source filed them.
Tests used:
Experiment in all cases: NCI-60 one-dose screen, 48 h (100 = growth as untreated, 0 = no growth, -100 = all killed)
Settings in all cases: 10 µM unless noted
SR leukemia = test system: SR leukemia
RPMI-8226 leukemia = test system: RPMI-8226 leukemia
OVCAR-8 ovarian = test system: OVCAR-8 ovarian
OVCAR-5 ovarian = test system: OVCAR-5 ovarian
OVCAR-4 ovarian = test system: OVCAR-4 ovarian
SK-OV-3 ovarian = test system: SK-OV-3 ovarian
IGROV1 ovarian = test system: IGROV1 ovarian
OVCAR-3 ovarian = test system: OVCAR-3 ovarian
HS 578T breast = test system: HS 578T breast
NCI/ADR-RES ovarian = test system: NCI/ADR-RES ovarian
T-47D breast = test system: T-47D breast
BT-549 breast = test system: BT-549 breast
MDA-MB-435 melanoma = test system: MDA-MB-435 melanoma
SW-620 colon = test system: SW-620 colon
MCF7 breast = test system: MCF7 breast
HCT-116 colon = test system: HCT-116 colon
HCC-2998 colon = test system: HCC-2998 colon
KM12 colon = test system: KM12 colon

Measured: growth

CCN1C(=O)/C(=C/C(=O)OC)S/C1=N\NC(=O)c1cc2ccc1/C=C\c1ccc(cc1)/C=C\2
active: SR leukemia -13.4% | RPMI-8226 leukemia -14.3% | SW-620 colon 8.79%
inactive: OVCAR-8 ovarian 92.6% | OVCAR-5 ovarian 100% | OVCAR-4 ovarian 89.6% | SK-OV-3 ovarian 125% | IGROV1 ovarian 88.4% | OVCAR-3 ovarian 92.9% | HS 578T breast 99% | NCI/ADR-RES ovarian 86.5% | T-47D breast 94.2% | BT-549 breast 92.3% | MDA-MB-435 melanoma 99.3% | MCF7 breast 43.7% | HCT-116 colon 49.5% | HCC-2998 colon 105% | KM12 colon 85%

N#CC1=C(/N=C/c2ccccc2)Oc2c(ccc3ccccc23)C1c1ccc([N+](=O)[O-])cc1 (stereo not drawn)
inactive: SR leukemia 81% | RPMI-8226 leukemia 92% | OVCAR-8 ovarian 95% | OVCAR-5 ovarian 101% | OVCAR-4 ovarian 88.2% | SK-OV-3 ovarian 86.9% | IGROV1 ovarian 56.6% | OVCAR-3 ovarian 86.4% | HS 578T breast 91.6% | NCI/ADR-RES ovarian 95.6% | T-47D breast 76.5% | BT-549 breast 103% | MDA-MB-435 melanoma 101% | SW-620 colon 93% | MCF7 breast 78.4% | HCT-116 colon 92% | HCC-2998 colon 98.3% | KM12 colon 97.6%

COC(=O)C1=C(C(=O)ON)C2C=CC1(C(Cc1ccccc1)Nc1ccccc1)O2 (stereo not drawn)
inactive: RPMI-8226 leukemia 11.8% | OVCAR-8 ovarian 91.2% | OVCAR-5 ovarian 105% | OVCAR-4 ovarian 69% | SK-OV-3 ovarian 104% | IGROV1 ovarian 75.9% | HS 578T breast 108% | NCI/ADR-RES ovarian 94.6% | BT-549 breast 106% | MDA-MB-435 melanoma 94.5% | MCF7 breast 83.3% | HCC-2998 colon 93.6% | KM12 colon 103%
active: SR leukemia 4.9% | OVCAR-3 ovarian -100% | T-47D breast -51.1% | SW-620 colon -60% | HCT-116 colon -73.8%

O=C(c1nc2ccccc2[nH]1)C1C(c2ccc(Cl)cc2)C2CC3CCCC[C@H]3N2[C@@]12C(=O)Nc1cc(Cl)ccc12 (stereo partly drawn)
inactive: SR leukemia 39% | RPMI-8226 leukemia 16.8% | OVCAR-8 ovarian 61.3% | OVCAR-5 ovarian 56% | OVCAR-4 ovarian 24.4% | SK-OV-3 ovarian 71.4% | IGROV1 ovarian 32% | OVCAR-3 ovarian 35% | HS 578T breast 73.2% | NCI/ADR-RES ovarian 50.5% | T-47D breast 24.8% | BT-549 breast 80.8% | MDA-MB-435 melanoma 24.8% | SW-620 colon 33.2% | MCF7 breast 17.3% | HCT-116 colon 23.4% | HCC-2998 colon 52% | KM12 colon 45.8%

Cn1ccnc1C(=O)/C=C/c1ccc(CC(=O)Nc2ccc(F)cc2)cc1
active: RPMI-8226 leukemia 1.1% | OVCAR-3 ovarian 6.19% | HCT-116 colon 4.94% | KM12 colon 6.52%
inactive: SR leukemia 14.4% | OVCAR-8 ovarian 12.7% | OVCAR-5 ovarian 65.5% | OVCAR-4 ovarian 30.3% | SK-OV-3 ovarian 85.4% | IGROV1 ovarian 39.3% | HS 578T breast 57.7% | NCI/ADR-RES ovarian 21.7% | T-47D breast 28.8% | BT-549 breast 23.6% | MDA-MB-435 melanoma 19.7% | SW-620 colon 10.1% | MCF7 breast 28% | HCC-2998 colon 85.4%

O=C(N/N=C/c1cc2ccccc2n2nnnc12)Nc1ccccc1
inactive: SR leukemia 87.4% | RPMI-8226 leukemia 101% | OVCAR-8 ovarian 103% | OVCAR-5 ovarian 106% | OVCAR-4 ovarian 108% | SK-OV-3 ovarian 112% | IGROV1 ovarian 112% | OVCAR-3 ovarian 111% | HS 578T breast 109% | NCI/ADR-RES ovarian 105% | T-47D breast 108% | BT-549 breast 114% | MDA-MB-435 melanoma 102% | SW-620 colon 107% | MCF7 breast 92.3% | HCT-116 colon 113% | HCC-2998 colon 108% | KM12 colon 104%

O=C(Cn1c(C(=O)c2ccccc2)nc2ccccc21)c1ccc(F)cc1
inactive: SR leukemia 25.4% | RPMI-8226 leukemia 28.7% | OVCAR-8 ovarian 79.7% | OVCAR-5 ovarian 84.2% | OVCAR-4 ovarian 58.4% | SK-OV-3 ovarian 110% | IGROV1 ovarian 41.1% | OVCAR-3 ovarian 67.2% | HS 578T breast 56.2% | NCI/ADR-RES ovarian 16.1% | T-47D breast 58.7% | BT-549 breast 60.2% | SW-620 colon 22.9% | MCF7 breast 36.4% | HCT-116 colon 39.2% | HCC-2998 colon 50.1% | KM12 colon 43.9%
active: MDA-MB-435 melanoma -32%

O=C1c2ccc3c4c(ccc(c24)C(=O)N1CCCNCc1ccccc1F)C(=O)N(CCCNCc1ccccc1F)C3=O
active: SR leukemia -37.8% | RPMI-8226 leukemia -32.2% | OVCAR-8 ovarian -17.4% | OVCAR-5 ovarian -23% | OVCAR-4 ovarian -98.4% | SK-OV-3 ovarian -21.8% | IGROV1 ovarian -57.7% | OVCAR-3 ovarian -63% | HS 578T breast -23.7% | NCI/ADR-RES ovarian -18.4% | T-47D breast -27.9% | BT-549 breast -85.4% | MDA-MB-435 melanoma -74.3% | SW-620 colon -73.3% | MCF7 breast -80.5% | HCT-116 colon -37.7% | HCC-2998 colon -93.1% | KM12 colon -76.1%

Cc1cc2nc3c4cc(C=O)ccc4n(CCN(C)C)c3nc2cc1C
active: SR leukemia 3.27% | RPMI-8226 leukemia -22.6% | IGROV1 ovarian 5.83% | SW-620 colon 1.57% | MCF7 breast 2.77%
inactive: OVCAR-8 ovarian 17.6% | OVCAR-5 ovarian 22.5% | OVCAR-4 ovarian 23.8% | SK-OV-3 ovarian 26.8% | OVCAR-3 ovarian 22.7% | HS 578T breast 51.6% | NCI/ADR-RES ovarian 18.5% | T-47D breast 22.3% | BT-549 breast 53.6% | MDA-MB-435 melanoma 25.6% | HCT-116 colon 10.2% | HCC-2998 colon 40.6% | KM12 colon 26.3%

COc1ccc(C(=O)Nc2cccc(C3CCc4c(cc(OC)c(OC)c4OC)O3)c2)cc1 (stereo not drawn)
active: MDA-MB-435 melanoma -14.9%
inactive: SR leukemia 21.6% | RPMI-8226 leukemia 23.9% | OVCAR-8 ovarian 55.6% | OVCAR-5 ovarian 91.1% | OVCAR-4 ovarian 47.4% | SK-OV-3 ovarian 51.6% | IGROV1 ovarian 52% | OVCAR-3 ovarian 35.3% | HS 578T breast 38.9% | NCI/ADR-RES ovarian 38.5% | T-47D breast 15.8% | BT-549 breast 40.9% | SW-620 colon 28.8% | MCF7 breast 33.1% | HCT-116 colon 23.1% | HCC-2998 colon 80.1% | KM12 colon 29.4%

C=C(C)[C@@H]1CC[C@]2(C(=O)N3CCN(C)CC3)CC[C@]3(C)[C@H](CC[C@@H]4[C@@]5(C)CC[C@H](O)C(C)(C)[C@@H]5CC[C@]43C)[C@@H]12
active: SR leukemia -19.9% | RPMI-8226 leukemia -40.1% | OVCAR-8 ovarian -55% | OVCAR-5 ovarian -13.8% | OVCAR-4 ovarian -79.6% | IGROV1 ovarian -72.6% | OVCAR-3 ovarian -94% | HS 578T breast -46.1% | NCI/ADR-RES ovarian -42.7% | T-47D breast -73.8% | BT-549 breast -51.8% | MDA-MB-435 melanoma -82.1% | SW-620 colon -74.8% | MCF7 breast -79.6% | HCT-116 colon -98.3% | HCC-2998 colon -85.3% | KM12 colon -80.7%
inactive: SK-OV-3 ovarian 125%

CC1=C(C(=O)/C=C/c2c[nH]c3ccccc23)C(c2ccccc2)NC(=S)N1 (stereo not drawn)
inactive: SR leukemia 88.8% | RPMI-8226 leukemia 101% | OVCAR-8 ovarian 101% | OVCAR-5 ovarian 96.7% | OVCAR-4 ovarian 101% | SK-OV-3 ovarian 95.4% | IGROV1 ovarian 76.8% | OVCAR-3 ovarian 98.5% | HS 578T breast 95.9% | NCI/ADR-RES ovarian 97.1% | T-47D breast 98.6% | BT-549 breast 107% | MDA-MB-435 melanoma 97.4% | SW-620 colon 91.7% | MCF7 breast 95.4% | HCT-116 colon 93.3% | HCC-2998 colon 108% | KM12 colon 106%

O=C(c1ccccc1)N1N=C(c2ccc(-n3ccc(C(F)(F)F)n3)c(F)c2)CC1c1ccc[nH]1 (stereo not drawn)
inactive: SR leukemia 104% | RPMI-8226 leukemia 101% | OVCAR-8 ovarian 104% | OVCAR-5 ovarian 104% | OVCAR-4 ovarian 116% | SK-OV-3 ovarian 141% | IGROV1 ovarian 108% | OVCAR-3 ovarian 116% | HS 578T breast 107% | NCI/ADR-RES ovarian 100% | T-47D breast 90.6% | BT-549 breast 110% | MDA-MB-435 melanoma 102% | SW-620 colon 108% | MCF7 breast 96.4% | HCT-116 colon 105% | HCC-2998 colon 112% | KM12 colon 104%

COc1ccc2c(c1)C(=O)CC(c1ccccc1OC)O2 (stereo not drawn)
inactive: SR leukemia 89.3% | RPMI-8226 leukemia 105% | OVCAR-8 ovarian 100% | OVCAR-5 ovarian 108% | OVCAR-4 ovarian 102% | SK-OV-3 ovarian 104% | IGROV1 ovarian 79.3% | OVCAR-3 ovarian 117% | HS 578T breast 101% | NCI/ADR-RES ovarian 86% | T-47D breast 91.1% | BT-549 breast 96.5% | MDA-MB-435 melanoma 100% | SW-620 colon 103% | MCF7 breast 83.8% | HCT-116 colon 103% | HCC-2998 colon 105% | KM12 colon 102%

CC[C@]12C=CCN3CC[C@@]4(c5cc(NC(=O)CCC(=O)O[C@H]6CC[C@H]7[C@@H]8CCC9=CC(=O)CC[C@@H]9[C@H]8CC[C@]67C)c(OC)cc5N(C)[C@H]4[C@@](O)(C(=O)OC)[C@@H]1OC(C)=O)[C@@H]32
inactive: SR leukemia 40% | RPMI-8226 leukemia 54.6% | OVCAR-8 ovarian 75.6% | OVCAR-5 ovarian 96.1% | OVCAR-4 ovarian 67% | SK-OV-3 ovarian 104% | IGROV1 ovarian 61.6% | OVCAR-3 ovarian 80.8% | HS 578T breast 73.9% | NCI/ADR-RES ovarian 80.1% | T-47D breast 53% | BT-549 breast 77.6% | MDA-MB-435 melanoma 20.7% | SW-620 colon 86.9% | MCF7 breast 80% | HCT-116 colon 62.5% | HCC-2998 colon 91.9% | KM12 colon 73.1%

ClC1=C(Br)C(Br)(Br)C(=C(Br)Br)C1(Br)Br
inactive: SR leukemia 44% | RPMI-8226 leukemia 73.1% | OVCAR-8 ovarian 85.1% | OVCAR-5 ovarian 110% | OVCAR-4 ovarian 99.1% | SK-OV-3 ovarian 118% | IGROV1 ovarian 102% | OVCAR-3 ovarian 75% | HS 578T breast 103% | NCI/ADR-RES ovarian 110% | T-47D breast 73.6% | BT-549 breast 113% | MDA-MB-435 melanoma 107% | SW-620 colon 54% | MCF7 breast 76.8% | HCT-116 colon 79.9% | HCC-2998 colon 115% | KM12 colon 101%
